Most compounds without a hit are left out; they make up all but 2.5% or so of the library.
Vaccinia mCherry – qHTS for Stage-Specific Inhibitors of Vaccinia Orthopoxvirus: mCherry Reporter Primary qHTS; Vaccinia virus mCherry reporter infection, fluorescence; Potency, µM (doses to about 36.5 µM), actives largely listed as inhibitors; 0.63% of 310,000 active; AID 720579, 2013; calls by dose curve; tested in A549 cells; note: nearly all actives have a fitted effect of over 35% in size
VACV Venus inh – qHTS for Stage-Specific Inhibitors of Vaccinia Orthopoxvirus: Venus Reporter Primary qHTS; Vaccinia virus Venus reporter expression, fluorescence; Potency, µM (series often up to 36.5 µM), actives largely listed as inhibitors; 0.46% of 330,000 active; AID 720580, 2013; calls by dose curve; tested in A549 cells; note: nearly all actives have a fitted effect of over 30% in size
LASV entry inh – qHTS for Inhibitors of binding or entry into cells for Lassa Virus | Lassa virus pseudotype entry inhibition, cell reporter | Potency, µM (doses to about 37.9 µM), actives largely listed as inhibitors | 1.2% of 300,000 active; calls by dose curve; tested in HEK293 cells; note: nearly all actives have a fitted effect of over 50% in size
Marburg entry inh – qHTS for inhibitors of binding or entry into cells for Marburg Virus | 1.8% of 300,000 active | Potency, µM (series often up to 37.8 µM), usual class: inhibitors | Marburg virus pseudotyped entry inhibition, cell reporter | AID 540276, 2011; calls by dose curve; tested in HEK293 cells
Each line names hits and unclear results; the compound was inactive in the other large screens; ! = not active in a repeat.

CC[C@H](C(=O)OCCN(CC)CC)c1ccccc1	none (no result: Vaccinia mCherry, VACV Venus inh, LASV entry inh)
COc1ccc2c(c1)-c1nc(-n3ncc(C(=O)NCc4cccc(C)n4)c3C3CC3)ncc1CC2	none (no result: LASV entry inh, Marburg entry inh)
CCn1c(O)c(/C=C2\C=NN=C2c2ccccc2)sc1=S	Vaccinia mCherry inconclusive, VACV Venus inh inconclusive, LASV entry inh inconclusive
Cn1c(N)c(S(=O)(=O)c2ccc(Br)cc2)c2nc3ccccc3nc21	VACV Venus inh inconclusive, Marburg entry inh 6.3µM
c1ccc(-c2ccc(CN3CCSCC3)cc2)cc1	none
COc1ccc(OC)c(NC(=O)Nc2cccc3ccccc23)c1	none
COc1ccc2[nH]c(C)c(C(=O)CN3C[C@@H](C)O[C@@H](C)C3)c2c1	none (no result: Vaccinia mCherry, VACV Venus inh, LASV entry inh)
COc1ccccc1-c1ccnc(-n2ncc(C(=O)NCc3ccncc3)c2C)n1	Vaccinia mCherry inconclusive (no result: LASV entry inh, Marburg entry inh)
O=C(NC(=O)c1ccccc1O)c1ccc2c(c1)CCO2	LASV entry inh 11.2µM, Marburg entry inh inconclusive
Cc1cc(C=O)cc(C)c1[N+](=O)[O-]	none (no result: LASV entry inh, Marburg entry inh)
Cc1c(C(=O)NC2CCN(Cc3ccccc3)C2)oc2ccc(Br)cc12 (stereo not given)	LASV entry inh inconclusive, Marburg entry inh inconclusive
COc1cccc(/C=N/NC(=O)c2cc(-c3ccccn3)nc3ccccc23)c1O	Vaccinia mCherry 1µM, VACV Venus inh inconclusive, LASV entry inh inconclusive, Marburg entry inh inconclusive
COc1ccc(-c2csc(NC(=O)c3c(OC)cccc3OC)n2)cc1	Vaccinia mCherry inconclusive
O=C(N/N=C/c1ccccc1[N+](=O)[O-])c1ccc2c(c1)OCCO2	Vaccinia mCherry inconclusive, LASV entry inh 1.4µM, Marburg entry inh 2.5µM
COc1ccccc1OCC(=O)N(Cc1nc(-c2ccccc2)no1)C(C)C	LASV entry inh 7.9µM, Marburg entry inh inconclusive
O=S(=O)(c1ccc(Cl)cc1)N1CCN(c2nc(-c3ccccc3)nc3ccccc23)CC1	none (no result: LASV entry inh, Marburg entry inh)
Cn1nc(C(=O)Nc2cccc(S(=O)(=O)N3CCCCC3)c2)c2ccccc2c1=O	Marburg entry inh 6.31µM
COc1ccccc1NC(=O)CSc1nnc2c(n1)[nH]c1ccccc12	LASV entry inh 11µM
C=C1C(=O)OC2C1CCC(C)=C1C(=O)C3OC3(C)C12 (stereo not given)	Vaccinia mCherry 11.2µM, VACV Venus inh inconclusive (no result: LASV entry inh, Marburg entry inh)
O=C(Nc1cccc(Cl)c1N1CCCC1)c1ccc([N+](=O)[O-])o1	none
C[N+]1(CC(=O)c2ccc(O)c(O)c2)CCOCC1	none (no result: LASV entry inh, Marburg entry inh)
O=C1c2ccccc2-c2n[nH]c3cccc1c23	Vaccinia mCherry 11µM!, Marburg entry inh inconclusive
CN1CCN(c2nc(-c3ccccc3)nc(-c3ccc(F)cc3)c2C#N)CC1	Marburg entry inh 11.2µM
CCOC(=O)c1ccc(NC(=O)C2(c3ccc(OC)cc3)CCOCC2)cc1	LASV entry inh inconclusive (no result: Vaccinia mCherry)
[O-][N+]1=c2ccc(Nc3ccccc3)cc2=NC12CCCCC2	Vaccinia mCherry inconclusive, VACV Venus inh inconclusive, LASV entry inh inconclusive, Marburg entry inh 2.24µM
Cc1ccc(C2(c3ccc(C)cc3)CC2C(=O)NC(C)C)cc1 (stereo not given)	Marburg entry inh 13µM
Cc1nc2ccc3nc(NC(=O)C4COc5ccccc5O4)sc3c2s1 (stereo not given)	Vaccinia mCherry inconclusive (no result: LASV entry inh, Marburg entry inh)
CC1(C)OB(c2cnc(C#N)nc2)OC1(C)C	none (no result: LASV entry inh, Marburg entry inh)
COc1cccc(C(=O)N2CCCC(c3nc(SCCN4CCOCC4)ncc3C)C2)c1 (stereo not given)	none (no result: LASV entry inh, Marburg entry inh)
O=C(Nc1ccn(CCCNCC(c2ccccc2)c2ccccc2)c(=O)n1)OCc1ccccc1	Vaccinia mCherry 12.6µM, VACV Venus inh 11.2µM (no result: LASV entry inh, Marburg entry inh)
Cc1oc(-c2ccccc2NC(=O)c2ccccn2)nc1CNC(=O)c1cccc(C#CC(C)(C)O)c1	none (no result: LASV entry inh, Marburg entry inh)
O=C(COC(=O)c1ccc([N+](=O)[O-])o1)Nc1cccc(S(=O)(=O)N2CCCCC2)c1	none (no result: LASV entry inh)
NC(=S)N/N=C/c1cccc(Br)c1	Vaccinia mCherry inconclusive, VACV Venus inh 0.89µM
CN(C)C(=O)CCC(=O)NCC1Cc2cccc(-c3ccccc3C(F)(F)F)c2O1 (stereo not given)	none (no result: LASV entry inh, Marburg entry inh)
O=C1c2ccccc2C(=O)c2c1cccc2N1CCCC1	Marburg entry inh inconclusive
CC(C)(C)C(=O)OC1=CN(Cc2ccccc2)S(=O)(=O)c2ccccc21	Vaccinia mCherry 11.2µM, VACV Venus inh inconclusive
COc1ccccc1-c1nc(-c2ccccc2)nc(N2CCN(C)CC2)c1C#N	Marburg entry inh inconclusive
Nc1ncnc2c1ncn2C1C=C(CO)C(O)C1O (stereo not given)	Vaccinia mCherry 1.12µM, VACV Venus inh inconclusive, LASV entry inh 0.251µM, Marburg entry inh inconclusive
c1ccc(-c2ccccc2OCCCN2CCCC2)cc1	LASV entry inh inconclusive, Marburg entry inh 5.62µM
C=C1C=C(C(F)F)n2ncc(C(=O)Nc3ccc(N(CC)CC)cc3)c2N1	none (no result: LASV entry inh, Marburg entry inh)
OCCC1CN(CC#Cc2ccccc2)CCN1C1CCCC1 (stereo not given)	Vaccinia mCherry inconclusive
COc1cccc(C(=O)NCC2Cc3cccc(-c4cccnc4)c3O2)c1 (stereo not given)	none (no result: LASV entry inh, Marburg entry inh)
CCCCCCC[n+]1ccc(/C=C/c2c(C)[nH]c3ccccc23)c2ccccc21	none (no result: LASV entry inh, Marburg entry inh)
CCC(=O)N1CCc2cc(S(=O)(=O)Nc3ccc4c(c3)OCCO4)ccc21	VACV Venus inh inconclusive, Marburg entry inh 7.9µM
CSC(=Nc1ccccc1)N=C(SCc1ccccc1)N(C)C	Vaccinia mCherry inconclusive, VACV Venus inh inconclusive, LASV entry inh 12.6µM, Marburg entry inh inconclusive
CCOc1ccc(CNC(=O)c2ccc3oc(=O)n(Cc4ccccc4)c3c2)cc1	LASV entry inh 5.01µM (no result: Marburg entry inh)
O=c1c(OC2OC(CO)C(O)C(O)C2O)c(-c2ccc(O)c(O)c2)oc2cc(O)cc(O)c12 (stereo not given)	Marburg entry inh 15µM
O=S(=O)(Nc1nc2ccccc2nc1Nc1ccc(N2CCOCC2)cc1)c1cc(Cl)ccc1Cl	LASV entry inh inconclusive, Marburg entry inh 7.3µM (no result: Vaccinia mCherry, VACV Venus inh)
C#CCCCON=C1C[C@@H](O)[C@H](O)[C@H]2[C@@H]3C(=O)N(c4ccc(F)cc4F)C(=O)[C@@H]3CC[C@@H]12	none (no result: Vaccinia mCherry, VACV Venus inh, LASV entry inh)
COc1ccc(Nc2oc(COc3ccc(OC)cc3)nc2C#N)cc1	LASV entry inh inconclusive, Marburg entry inh 6.5µM (no result: Vaccinia mCherry, VACV Venus inh)
CCc1nc2ccc(C(=O)O)cc2nc1CC	LASV entry inh 14.6µM, Marburg entry inh 2µM

Screening results as filed in PubChem.
